Reference: PubChem BioAssay (NCATS)
Several values for one entry are separate records, joined by “and”; a condition that tells them apart may be missing. Identical values can stand only once. Results filed as inconclusive are left out. A number with no mark means an inactive call. Activity calls are given as the source filed them. Calls follow the shape of the dose curve; as a rule, active = well fitted cell-killing curve with a large enough effect; inconclusive = small, poorly fitted or top-dose-only effect, or effect the other way; inactive = no such curve, though single readings can be large or run the other way.

Assay: Viability qHTS for spleen associated tyrosine kinase inhibitor (SYKi) drug resistant MV4-11 cells (AID 1963824); also: nearly all actives have a fitted effect of over 35% in size
Details: SYKi-resistant MV4-11 viability, CellTiter-Glo, 72 h; series mostly up to 45 µM; viability, % of control: at the top concentration
Summary of the method: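 SYK inhibitor-resistant MV4-11 AML cells, 500 per well, added to predispensed compounds and incubated 72 hr at 37 C, 5% CO2. Viability measured by CellTiter-Glo luminescence after 10 min at room temperature.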
Potency is read from the fitted curve at half-maximal effect.

| Structure (SMILES) | Potency | viability, % of control |
| --- | --- | --- |
| CC(C)n1cnc2c(Nc3cccc(Cl)c3)nc(NCCO)nc21 | 1.84 µM (active) |  |
| COc1cc(C[C@H]2COC(=O)[C@@H]2Cc2ccc(O)c(OC)c2)ccc1O |  | 82% |
| C/C=C(\C)C(=O)OC1C2(O)CC3=C4CC(=O)OC(c5ccoc5)C4(C)CCC3C(C)(C2=O)C(C(OC(C)=O)C(=O)OC)C1(C)C (stereo not given) | 4.85 µM (active) |  |
| Nc1nc(NCC2CCC(CNS(=O)(=O)c3cccc4ccccc34)CC2)nc2ccccc12 (stereo not given) | 2.31 µM (active) |  |
| OCC1=C[C@@H](O)[C@@H]2C=CO[C@@H](O[C@@H]3O[C@H](CO)[C@@H](O)[C@H](O)[C@H]3O)[C@H]12 |  | 115% |
| CC(=O)OC1C(O)CC2(C)C(CCC(C)C23Cc2c(O)cc(CO)c(C=O)c2O3)C1(C)C (stereo not given) | 11.2 µM (active) |  |
| Cc1cnc(-c2ccccc2C(C)C)nc1NCc1ccc(-n2ccnn2)cc1 | 16.4 µM (active) and 14.8 µM (active) |  |
| CNCCC(c1cccs1)c1ccc(O)c2ccccc12 (stereo not given) | 14.6 µM (active) |  |
| COC(=O)/C=C/C=C/C(=O)OC1C=C2COC(=O)C2(O)C2(C)CCCC(C)(C)C12 (stereo not given) | 8.93 µM (active) |  |
| CN(C/C=C/c1ccccc1)Cc1cccc2ccccc12 |  | 55.1% |
| COc1c2c(c(C)c3c1C(=O)OC3)OC1(C)CC(O)C34OC(OC)(CC(O)C3(C)C1C2)OC4(C)C (stereo not given) | 10 µM (active) |  |
| N[C@H]1Cc2ccccc2N(O)C1=O |  | 71.7% |
| COC(=O)c1ccc2c(c1)[nH]c1ncnc(NCCCN3CCCCC3)c12 | 9.2 µM (active) |  |
| C/C=C(\C)C(=O)OC1C(C)C2(O)C(C=C(CO)CC3(O)C(=O)C(C)=CC32)C2C(C)(C)C12OC(C)=O (stereo not given) | 0.112 µM (active) |  |
| CO[C@H]1/C=C/O[C@@]2(C)Oc3c(C)c(O)c4c(O)c(c(/C=N/N5CCN(C)CC5)c(O)c4c3C2=O)NC(=O)/C(C)=C\C=C\[C@H](C)[C@H](O)[C@@H](C)[C@@H](O)[C@@H](C)[C@H](OC(C)=O)[C@@H]1C | 18.6 µM (active) |  |
| Fc1ccc(C(c2ccc(F)cc2)N2CCN(C/C=C/c3ccccc3)CC2)cc1 | 21.1 µM (active) |  |
| CN[C@H]1CCN(C(=O)c2ccc(Nc3ncc(F)c(-c4cnc(C)n4C(C)C)n3)cc2)C1 | 0.0517 µM (active) |  |
| C=C1CCC2C(C)(C(=O)O)CCCC2(C)C1CCC(C)CC(=O)O (stereo not given) | 4.53 µM (active) |  |
| O=C(CCc1ccccc1)c1c(O)c([C@@H]2O[C@H](CO)[C@@H](O)[C@H](O)[C@H]2O)c(O)c([C@@H]2O[C@H](CO)[C@@H](O)[C@H](O)[C@H]2O)c1O |  | 96.3% [at 17.3 µM] |
| CC(=O)NC(C(=O)O[C@H]1CCC(C)(C)[C@@H]2CC=C3C(=O)OCC3(O)[C@@]12C)C(C)C (stereo not given in full) | 3.6 µM (active) |  |

| Structure (SMILES) | Potency | viability, % of control |
| --- | --- | --- |
| C=C1C(=O)O[C@@H]2C[C@H](C)[C@@H]3CC(=O)C(C)=C3C[C@H]12 | 1.16 µM (active) |  |
| CC1(C)C=CN2C(=O)C3=CCCN3C(=O)[C@@H]2C[C@@]12Nc1ccccc1C2=O |  | 97% |
| CC(C)(C)n1nc(-c2cccc3ccccc23)c2c(N)ncnc21 | 14.6 µM (active) |  |
| O=C1NC(=O)/C(=C\c2ccc3c(c2)OC(F)(F)O3)S1 | 14.6 µM (active) |  |
| CCn1c(-c2nonc2N)nc2cncc(C(=O)N3CC[C@H](N)C3)c21 | 8.2 µM (active) |  |
| C[C@@H]1O[C@@H](O[C@H]2[C@H](OC(C#N)c3ccc(O)cc3)O[C@H](CO)[C@@H](O)[C@@H]2O)[C@H](O)[C@H](O)[C@H]1O (stereo not given in full) |  | 85.1% [at 17.3 µM] |
| O=C(Cc1ccc(Cl)cc1)Nc1cnccc1C(=O)O |  | 96% |
| Cc1ccc(NS(=O)(=O)c2cc3c(cc2Cl)CCC(=O)N3)cc1Cl | 9.2 µM (active) |  |
| Cc1ccccc1-n1c([C@H](C)Nc2nc(N)nc3nc[nH]c23)nc2cccc(C)c2c1=O | 2.91 µM (active) |  |
| COc1cc2ncnc(Nc3ccc(Oc4ccccc4)cc3)c2cc1OC | 0.291 µM (active) |  |
| COC(=O)C[C@H]1C(C)(C)[C@H](OC(C)=O)C2CC3=C4CC(=O)O[C@@H](c5ccoc5)[C@]4(C)CCC3[C@@]1(C)C2=O (stereo not given in full) | 3.55 µM (active) |  |
| OC(CC1c2ccccc2-c2cncn21)C1CCCCC1 (stereo not given) | 20.6 µM (active) |  |
| CC1=C(c2ccc(NC(=O)c3c(F)cccc3F)cc2)CN(c2nccs2)CC1 | 2.59 µM (active) |  |
| CCNC1(C(N)=O)CN(c2nc(C)nc3c(-c4ccc(Cl)cc4)c(-c4ccccc4Cl)nn23)C1 | 16.4 µM (active) |  |
| Nc1ncnc2c1c(I)cn2C1OC(CO)C(O)C1O (stereo not given) | 0.411 µM (active) |  |
| COC(=O)c1ccnc(-c2cc(C(=O)NCCc3ccccc3)ccn2)c1 |  | 14.7% |
| C=C1C(O)C(O)C2(CC3C(C)=CCC4C(C)(CO)CCCC34C)OC2C1O (stereo not given) |  | 83.4% |
| C[C@]1(C(=O)Nc2ccc(F)nc2)CCCN1c1nc(Nc2cc(C3CC3)[nH]n2)c2cccn2n1 | 1.64 µM (active) |  |
| C/C=C(/C)C(=O)O[C@H]1[C@H](OC(=O)/C(C)=C\C)[C@@]23C(CC1(C)C)[C@]1(CCC4[C@@]5(C)CC[C@H](O[C@@H]6O[C@H](C(=O)O)[C@@H](O)[C@H](O[C@@H]7O[C@H](CO)[C@H](O)[C@H](O)[C@H]7O[C@@H]7O[C@@H](C)[C@H](O)[C@@H](O)[C@H]7O[C@@H]7OC[C@@H](O)[C@H](O)[C@H]7O)[C@H]6O[C@@H]6O[C@H](CO)[C@H](O)[C@H](O)[C@H]6O)C(C)(C)C5CC[C@@]4(C)[C@]1(C)C[C@H]2O)O[C@H]3O (stereo not given in full) | 0.776 µM (active) |  |
| NC(N)=NCCC[C@H](NC(=O)c1sccc1NS(=O)(=O)c1cccc2nsnc12)C(=O)O |  | 74.7% |
